{
  "source": "the supplement of paper PMC4022240",
  "binders": {"B1": {"name": "H3 30-42 P A T G G V Kme Kme2 P H R Y R (peptide)", "chain": "PATGGVKKPHRYR"}, "B2": {"name": "H3 30-42 P A T G G V Kme3 K P H R Y R (peptide)", "chain": "PATGGVKKPHRYR"}, "B3": {"name": "H3 30-42 P A T G G V Kac Kac P H R Y R (peptide)", "chain": "PATGGVKKPHRYR"}, "B4": {"name": "H3 20-32 L A Tph Kme A A R K S A P A T (peptide)", "chain": "LATKAARKSAPAT"}, "B5": {"name": "H3 30-42 P A T G G V Kme2 Kme3 P H R Y R (peptide)", "chain": "PATGGVKKPHRYR"}},
  "assay_in_all_cases": "peptide microarray binding signal (635 nm), min-max normalized on array (fraction of array maximum); higher = stronger binding",
  "key": {"[1]": {"target": "T1, HaloTag-ATRX ADD domain (163-292)", "T1 chain": "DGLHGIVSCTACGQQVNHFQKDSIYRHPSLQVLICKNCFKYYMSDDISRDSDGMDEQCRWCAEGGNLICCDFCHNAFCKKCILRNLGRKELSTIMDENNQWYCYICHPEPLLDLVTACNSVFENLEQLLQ", "how_it_was_run": "(§1)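 Arrays carried histone 13-mer peptide–cellulose conjugates printed in triplicate on nitrocellulose alongside a Cy3 tracer. After overnight blocking at 4°C, they were incubated for 1 h at 4°C with biotin-labelled HaloTag reader fusions (10 nM to 1 μM) plus streptavidin-Alexa Fluor 647, or with rabbit histone antibodies (1:10,000 to 1:2,000) plus anti-rabbit Alexa 647. Scanning on an Axon GenePix 4000B used 635 nm for signal and 532 nm for misprints. The binding signal reported is each triplicate's mean spot intensity after per-library min-max scaling.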"}, "[2]": {"target": "HaloTag-ING2 PHD (mouse Ing2 200-280)", "how_it_was_run": "as §1"}, "[3]": {"target": "anti-H3K4me3 antibody ab8580", "how_it_was_run": "as §1"}, "[4]": {"target": "anti-H3K9me3 antibody ab8898", "how_it_was_run": "as §1"}, "[5]": {"details": "peptide region: H3 30-42, peptide modifications: H3K36me1 H3K37me2, binder concentration: 1:2,000 dilution"}, "[6]": {"details": "peptide region: H3 30-42, peptide modifications: H3K36me1 H3K37me2, binder concentration: 1:10,000 dilution"}, "[7]": {"details": "peptide region: H3 30-42, peptide modifications: H3K36me3, binder concentration: 1:2,000 dilution"}, "[8]": {"details": "peptide region: H3 30-42, peptide modifications: H3K36me3, binder concentration: 1:10,000 dilution"}, "[9]": {"details": "peptide region: H3 30-42, peptide modifications: H3K36ac H3K37ac, binder concentration: 1:2,000 dilution"}, "[10]": {"details": "peptide region: H3 30-42, peptide modifications: H3K36ac H3K37ac, binder concentration: 1:10,000 dilution"}, "[11]": {"details": "peptide region: H3 20-32, peptide modifications: H3T22ph H3K23me1, binder concentration: 1:2,000 dilution"}, "[12]": {"details": "peptide region: H3 20-32, peptide modifications: H3T22ph H3K23me1, binder concentration: 1:10,000 dilution"}, "[13]": {"details": "peptide region: H3 30-42, peptide modifications: H3K36me2 H3K37me3, binder concentration: 1:2,000 dilution"}, "[14]": {"details": "peptide region: H3 30-42, peptide modifications: H3K36me2 H3K37me3, binder concentration: 1:10,000 dilution"}},
  "note": "± gives the standard deviation.",
  "data": [
    {"binder": "B1", "values": [
      {"measurement": "peptide microarray binding signal", "setting": "[1]; peptide region: H3 30-42, peptide modifications: H3K36me1 H3K37me2, binder concentration: 50 nM", "value": "0.00241 ± 8.1e-05"},
      {"measurement": "peptide microarray binding signal", "setting": "[1]; peptide region: H3 30-42, peptide modifications: H3K36me1 H3K37me2, binder concentration: 500 nM", "value": "0.00529 ± 0.00037"},
      {"measurement": "peptide microarray binding signal", "setting": "[2]; peptide region: H3 30-42, peptide modifications: H3K36me1 H3K37me2, binder concentration: 10 nM", "value": "0.00442 ± 0.00037"},
      {"measurement": "peptide microarray binding signal", "setting": "[2]; peptide region: H3 30-42, peptide modifications: H3K36me1 H3K37me2, binder concentration: 100 nM", "value": "0.00709 ± 0.0016"},
      {"measurement": "peptide microarray binding signal", "setting": "[3]; [5]", "value": "0.000245 ± 5.2e-06"},
      {"measurement": "peptide microarray binding signal", "setting": "[3]; [6]", "value": "0.000571 ± 1.1e-05"},
      {"measurement": "peptide microarray binding signal", "setting": "[4]; [5]", "value": "0.00337 ± 0.0001"},
      {"measurement": "peptide microarray binding signal", "setting": "[4]; [6]", "value": "0.000865 ± 2.4e-05"}
    ]},
    {"binder": "B2", "values": [
      {"measurement": "peptide microarray binding signal", "setting": "[1]; peptide region: H3 30-42, peptide modifications: H3K36me3, binder concentration: 50 nM", "value": "0.00574 ± 0.00018"},
      {"measurement": "peptide microarray binding signal", "setting": "[1]; peptide region: H3 30-42, peptide modifications: H3K36me3, binder concentration: 500 nM", "value": "0.007429 ± 7.1e-05"},
      {"measurement": "peptide microarray binding signal", "setting": "[2]; peptide region: H3 30-42, peptide modifications: H3K36me3, binder concentration: 10 nM", "value": "0.0195 ± 0.00025"},
      {"measurement": "peptide microarray binding signal", "setting": "[2]; peptide region: H3 30-42, peptide modifications: H3K36me3, binder concentration: 100 nM", "value": "0.02445 ± 0.00017"},
      {"measurement": "peptide microarray binding signal", "setting": "[3]; [7]", "value": "0.00383 ± 0.00027"},
      {"measurement": "peptide microarray binding signal", "setting": "[3]; [8]", "value": "0.00468 ± 0.00012"},
      {"measurement": "peptide microarray binding signal", "setting": "[4]; [7]", "value": "0.0031 ± 0.00028"},
      {"measurement": "peptide microarray binding signal", "setting": "[4]; [8]", "value": 0.00219}
    ]},
    {"binder": "B3", "values": [
      {"measurement": "peptide microarray binding signal", "setting": "[1]; peptide region: H3 30-42, peptide modifications: H3K36ac H3K37ac, binder concentration: 50 nM", "value": "0.00357 ± 6.3e-05"},
      {"measurement": "peptide microarray binding signal", "setting": "[1]; peptide region: H3 30-42, peptide modifications: H3K36ac H3K37ac, binder concentration: 500 nM", "value": "0.00462 ± 8.3e-05"},
      {"measurement": "peptide microarray binding signal", "setting": "[2]; peptide region: H3 30-42, peptide modifications: H3K36ac H3K37ac, binder concentration: 10 nM", "value": "0.00489 ± 0.00017"},
      {"measurement": "peptide microarray binding signal", "setting": "[2]; peptide region: H3 30-42, peptide modifications: H3K36ac H3K37ac, binder concentration: 100 nM", "value": "0.00539 ± 0.00019"},
      {"measurement": "peptide microarray binding signal", "setting": "[3]; [9]", "value": "0.00264 ± 0.00042"},
      {"measurement": "peptide microarray binding signal", "setting": "[3]; [10]", "value": "0.003024 ± 2.6e-05"},
      {"measurement": "peptide microarray binding signal", "setting": "[4]; [9]", "value": "0.00427 ± 0.00042"},
      {"measurement": "peptide microarray binding signal", "setting": "[4]; [10]", "value": "0.00271 ± 0.00018"}
    ]},
    {"binder": "B4", "values": [
      {"measurement": "peptide microarray binding signal", "setting": "[1]; peptide region: H3 20-32, peptide modifications: H3T22ph H3K23me1, binder concentration: 50 nM", "value": "0.012 ± 0.0014"},
      {"measurement": "peptide microarray binding signal", "setting": "[1]; peptide region: H3 20-32, peptide modifications: H3T22ph H3K23me1, binder concentration: 500 nM", "value": "0.0173 ± 0.0019"},
      {"measurement": "peptide microarray binding signal", "setting": "[2]; peptide region: H3 20-32, peptide modifications: H3T22ph H3K23me1, binder concentration: 10 nM", "value": "0.0223 ± 0.0014"},
      {"measurement": "peptide microarray binding signal", "setting": "[2]; peptide region: H3 20-32, peptide modifications: H3T22ph H3K23me1, binder concentration: 100 nM", "value": "0.0368 ± 0.0079"},
      {"measurement": "peptide microarray binding signal", "setting": "[3]; [11]", "value": "0.00793 ± 0.0012"},
      {"measurement": "peptide microarray binding signal", "setting": "[3]; [12]", "value": "0.0102 ± 0.0018"},
      {"measurement": "peptide microarray binding signal", "setting": "[4]; [11]", "value": "0.00538 ± 0.00068"},
      {"measurement": "peptide microarray binding signal", "setting": "[4]; [12]", "value": "0.003 ± 9.2e-05"}
    ]},
    {"binder": "B5", "values": [
      {"measurement": "peptide microarray binding signal", "setting": "[1]; peptide region: H3 30-42, peptide modifications: H3K36me2 H3K37me3, binder concentration: 50 nM", "value": "0.00266 ± 7.1e-05"},
      {"measurement": "peptide microarray binding signal", "setting": "[1]; peptide region: H3 30-42, peptide modifications: H3K36me2 H3K37me3, binder concentration: 500 nM", "value": "0.00343 ± 0.00019"},
      {"measurement": "peptide microarray binding signal", "setting": "[2]; peptide region: H3 30-42, peptide modifications: H3K36me2 H3K37me3, binder concentration: 10 nM", "value": "0.00298 ± 6.6e-05"},
      {"measurement": "peptide microarray binding signal", "setting": "[2]; peptide region: H3 30-42, peptide modifications: H3K36me2 H3K37me3, binder concentration: 100 nM", "value": "0.00454 ± 0.00042"},
      {"measurement": "peptide microarray binding signal", "setting": "[3]; [13]", "value": "0.0016 ± 0.00015"},
      {"measurement": "peptide microarray binding signal", "setting": "[3]; [14]", "value": "0.00126 ± 3.7e-05"},
      {"measurement": "peptide microarray binding signal", "setting": "[4]; [13]", "value": "0.00429 ± 0.0012"},
      {"measurement": "peptide microarray binding signal", "setting": "[4]; [14]", "value": "0.00133 ± 4e-05"}
    ]}
  ]
}
